# Where “and” joins values, the source holds several entries; their conditions need not be identical. Equal values may be shown once. Calls of active or inactive are those of the source. Rule for the calls: active = hit-call score of the fitted dose curve at least 0.9, where 1 is the maximum; inactive = score below 0.9.
# Read-out: Interleukin-8 (IL8), CXCL8 (gene 3576)
# Assay: BSK_MyoF_IL8: BioMAP Diversity Plus: MyoF Assay for Interleukin-8 (IL8) Biomarker Activity (AID 2284261)
# Conditions: primary human lung fibroblasts
# Method: BSK_MyoF is a cell-based, multiplexed-readout assay that uses lung fibroblasts, […], with measurements taken at 24 hours after chemical dosing in a microplate: 96-well plate.BSK_MyoF_IL8 is an assay component measured in the BSK_MyoF assay. It measures IL-8 antibody related to regulation of gene expression using ELISA technology.Data from the assay component BSK_MyoF_IL8 was analyzed at the endpoint, BSK_MyoF_IL8, in the positive analysis fitting direction relative to DMSO as the negative control and baseline of activity. Using a type of binding reporter, gain or loss-of-signal activity can be used to understand protein changes. To generalize the intended target to other relatable targets, this assay endpoint is annotated to the 'cytokine' intended target family, where the subfamily is 'interleukins'.
# The levels of cell surface (or secreted, indicated by the prefix "s") biomarker endpoints were measured by ELISA. Overt cytotoxicity to cells in confluent adherent cultures (all systems other than the BT system) was assessed by measuring total protein levels using sulforhodamine B (SRB) staining in parallel cultures at the time of biomarker measurements, indicated as SRB endpoints. For proliferation assays for adherent cell types, individual cell types are cultured at sub-confluence and relative cell numbers quantified by SRB staining at time points optimized for each system (48 h: 3C and CASM3C systems; 72 h: BT and HDF3CGF systems; 96 h: SAg system). SRB was performed by staining cells with 0.1% SRB after fixation with 10% TCA and reading wells at 560 nm.Viability and proliferation of PBMC (T cells) was quantified by Alamar Blue reduction for the SAg and BT systems. For PBMC viability (referred to as PBMC Cytotoxicity within the assay endpoint names), cells were plated (75,000/well in a 96-well plate) and then chemical samples added for 1 h before addition of activators, SEB and TSST-1 (20 ng/mL final concentration each). Cells were incubated for 90 h. Then, Alamar Blue (20 uL/well) (Invitrogen, Cat DAL1100) was added for 6 h, and the plates were read with a fluorescence microplate reader at 546/580 nm (excitation/emission). For PBMC proliferation, cells were plated and activated as above but incubated for only 16 h prior to addition of Alamar Blue. Plates were read after 6 h.
Structure (SMILES),outcome,AC50
O=C(O)CCC(F)(F)C(F)(F)C(F)(F)C(F)(F)C(F)(F)C(F)(F)F,inactive,–
CCCCCc1ccc(O)cc1,inactive,–
O=S(=O)(O)C(F)(F)C(F)(F)C(F)(F)C(F)(F)C(F)(F)C(F)(F)C(F)(F)C(F)(F)C(F)(F)C(F)(F)F,inactive,–
O=C(O)CCC(F)(F)C(F)(F)C(F)(F)C(F)(F)C(F)(F)F,inactive,–
CC(C)(C)c1ccc(O)c(O)c1,inactive,–
CN(CCO)S(=O)(=O)C(F)(F)C(F)(F)C(F)(F)C(F)(F)C(F)(F)C(F)(F)C(F)(F)C(F)(F)F,inactive,–
Oc1cc2ccccc2cc1O,inactive,–
O=P(O)(O)CCC(F)(F)C(F)(F)C(F)(F)C(F)(F)C(F)(F)C(F)(F)F,inactive,–
C=CC(=O)OCCC(F)(F)C(F)(F)C(F)(F)C(F)(F)C(F)(F)C(F)(F)C(F)(F)C(F)(F)F,inactive,–
Cc1cccc2c1ccc1ccccc12,inactive,–
O=C1OC2(c3ccccc31)c1cc(I)c(O)c(I)c1Oc1c2cc(I)c(O)c1I,–,3.37 µM (active)
C=CC(C)(CCC=C(C)C)OC(C)=O (stereo not drawn),inactive,–
C=CC(=C)CC/C=C(\C)CCC=C(C)C,inactive,–
OCCN1CN(CCO)CN(CCO)C1,inactive,–
NC(=NCCCCCCN=C(N)/N=C(\N)Nc1ccc(Cl)cc1)/N=C(\N)Nc1ccc(Cl)cc1,–,5.05 µM (active)
Cc1ccc(C(=O)c2ccccc2)cc1,inactive,–
CN(Cc1cnc2nc(N)nc(N)c2n1)c1ccc(C(=O)N[C@@H](CCC(=O)O)C(=O)O)cc1,inactive,–
CCCCC(CC)C(=O)OCCOCCOCCOCCOC(=O)C(CC)CCCC (stereo not drawn),inactive,–
Cc1ccc(N=Nc2c(O)ccc3ccccc23)c(C)c1,inactive,–

Structure (SMILES),outcome,AC50
COc1cc(OC)nc(NC(=O)NS(=O)(=O)Nc2ccccc2C(=O)N(C)C)n1,inactive,–
O=C(O)C(F)(F)OC(F)(F)C(F)(F)OC(F)(F)C(F)(F)OC(F)(F)C(F)(F)C(F)(F)C(F)(F)F,–,46.8 µM (active) and 44.5 µM (active)
C=COC(=O)C(C)(C)CCCCCC,inactive,–
CC[N+](CC)(CC)Cc1ccccc1,inactive,–
COCN(COC)c1nc(N(COC)COC)nc(N(COC)COC)n1,inactive,–
O=P(O)(O)CCC(F)(F)C(F)(F)C(F)(F)C(F)(F)C(F)(F)C(F)(F)C(F)(F)C(F)(F)F,inactive,–
O=C(NO)c1ccccc1,inactive,–
CN(C)c1ccc(C(=C2C=CC(=[N+](C)C)C=C2)c2ccccc2)cc1,–,2.76 µM (active)
CC1=NN(c2ccccc2)C(=O)C1,inactive,–
Clc1ccc(Nc2nnc(Cc3ccncc3)c3ccccc23)cc1,inactive,–
O=C(NCc1ncc(C(F)(F)F)cc1Cl)c1c(Cl)cccc1Cl,inactive,–
OCC(F)(F)C(F)(F)C(F)(F)C(F)(F)C(F)(F)C(F)(F)C(F)(F)C(F)(F)C(F)(F)C(F)(F)C(F)(F)F,inactive,–
CCOC(=O)CN[C@@H](C(=O)N1CC[C@H]1C(=O)NCc1ccc(/C(N)=N/O)cc1)C1CCCCC1,inactive,–
CCCCCCCCCCCCCCCCCC[N+](C)(C)Cc1ccccc1,–,5.06 µM (active)
O=C1c2ccc(O)c(O)c2C(=O)c2c(O)ccc(O)c21,inactive,–
COc1cccc(O)c1,inactive,–
COC1=CC(=O)C[C@@H](C)[C@]12Oc1c(Cl)c(OC)cc(OC)c1C2=O,inactive,–
O=C(CC(=O)C(F)(F)C(F)(F)C(F)(F)F)c1cccs1,inactive,–
C[C@]12CC[C@@H]3c4ccc(O)cc4CC[C@H]3[C@@H]1C[C@@H](O)[C@@H]2O,inactive,–
